Test results published in PubChem BioAssay (NCATS).
Results filed as inconclusive are left out. Unmarked numbers belong to inactive results. Active and inactive are the calls of the source. Calls come from the whole dose curve; as a rule, active = well fitted cell-killing curve with a large enough effect; inconclusive = small, poorly fitted or top-dose-only effect, or effect the other way; inactive = no such curve, though single readings can be large or run the other way.

Test: Quantitative High-Throughput drug screen in 47 multiple myeloma cell lines against the NCATS MIPE library collection: U266_ATCC cell viability assay (AID 1919864); note: nearly all actives have a fitted effect of over 35% in size
Conditions: U266 myeloma viability, CellTiter-Glo ATP luminescence, 48 h; series mostly up to 45.8 µM; viability (% of DMSO control): at the top concentration
Excerpt: PI: Beverly A. Mock Ph.D.
Laboratory of Cancer Biology and Genetics,
Center for Cancer Research, National Cancer Institute,
National Institute of Health, Bethesda, Maryland
Drug resistance and disease progression are common in multiple myeloma (MM) patients, underscoring the need for new therapeutic combinations. […] We hypothesized that effective combinations would reduce MYC expression and enhance p16 activity. […] These preclinical data identify potentially useful drug combinations for evaluation in drug-resistant MM and reveal potential mechanisms of combined drug sensitivity.
Described herein is the primary MIPE qHTS used to cherrypick compounds. Validated compounds were then further tested for potential synergistic activiy.
[1] Peat TJ, Gaikwad SM, Dubois W, Gyabaah-Kessie N, Zhang S, Gorjifard S, Phyo Z, Andres M, Hughitt VK, Simpson RM, Miller MA, Girvin AT, Taylor A, Williams D, D'Antonio N, Zhang Y, Rajagopalan A, Flietner E, Wilson K, Zhang X, Shinn P, Klumpp-Thomas C, McKnight C, Itkin Z, Chen L, Kazandijian D, Zhang J, Michalowski AM, Simmons JK, Keats J, Thomas CJ, Mock BA. Drug combinations identified by high-throughput screening promote cell cycle transition and upregulate Smad pathways in myeloma. Cancer Lett. 2023 Aug 1;568:216284. doi: 10.1016/j.canlet.2023.216284. Epub 2023 Jun 24. PMID: 37356470; PMCID: PMC10408729.
SEQUENCE No. (e.g., 1, 2, 3, etc.); […] (e.g., Cells, Incubation, Reagent, etc.); VALUE and DESCRIPTION.
1; Cells; 5 uL; white, solid bottom 1536-well Greiner assay plate.
2; Compounds; 23 nL; Kalypsis pin tool (Wako USA) equipped with a 1536-well pin head to transfer to the assay plates.
3; Incubation; 48 hours; 37C incubation.
4; Reagent;5uL; CellTiter Glo (Promega).
5; Detector; 425V; Luminescence; Viewlux PerkinElmer.
NOTES (numbers refer to Sequence numbers above)
1. The cell-based screening methods employed in this study were like those previously published. Briefly, the corresponding myeloma cell lines were screened in 1,536-well plates with 500 cells, 5-uL per well for inhibition of cell viability (assessed by measuring ATP levels with CellTiterGlo).
2. NCATS MIPE 4.0 library of approved and investigational drugs were added using the Kalypsis pin tool. Wells treated with DMSO only for 100% viability and media only for 0% viability were used as controls.
3. The assay plates were covered and incubated for 48 hours in a 37C, 5% CO2 incubator with controlled humidity.
4. After 48 hours, CellTilter-GloTM luminescent substrate mix (Promega) reagent was added to the assay plate and plates we incubated for 5 min at room temperature.
5. Signal was measured as median relative luminescence units on a ViewLux (PerkinElmer) multiplate reader.
[1] Heske CM, Davis MI, Baumgart JT, Wilson K, Gormally MV, Chen L, Zhang X, Ceribelli M, Duveau DY, Guha R, Ferrer M, Arnaldez FI, Ji J, Tran HL, Zhang Y, Mendoza A, Helman LJ, Thomas CJ. Matrix Screen Identifies Synergistic Combination of PARP Inhibitors and Nicotinamide Phosphoribosyltransferase (NAMPT) Inhibitors in Ewing Sarcoma. Clin Cancer Res. 2017 Dec 1;23(23):7301-7311. doi: 10.1158/1078-0432.CCR-17-1121. Epub 2017 Sep 12. PMID: 28899971; PMCID: PMC6636827.
Potency is the fitted concentration of half-maximal effect.

Row | SMILES | viability (% of DMSO control) | Potency
1 | O=C1N(c2ccccc2)c2ccccc2C1(Cc1ccncc1)Cc1ccncc1 | 127% | 
2 | COc1ccccc1N1CCN(CC(O)COc2cccc3ccccc23)CC1 (stereo not given) | 117% | 
3 | CCc1cccc2c3c([nH]c12)C(CC)(CC(=O)O)OCC3 (stereo not given) | 109% | 
4 | Cc1ccc(C(=O)Nc2ccc(S(=O)(=O)O)c3cc(S(=O)(=O)O)cc(S(=O)(=O)O)c23)cc1NC(=O)c1cccc(NC(=O)Nc2cccc(C(=O)Nc3cc(C(=O)Nc4ccc(S(=O)(=O)O)c5cc(S(=O)(=O)O)cc(S(=O)(=O)O)c45)ccc3C)c2)c1 | 125% | 
5 | CC[C@@]1(O)C(=O)OCc2c1cc1n(c2=O)Cc2cc3c(CN(C)C)c(O)ccc3nc2-1 |  | 13.2 µM (active)
6 | Cc1cc(C(C)(C)C)c(O)c(C)c1CC1=NCCN1 | 126% | 
7 | Clc1ccccc1C(c1ccccc1)(c1ccccc1)n1ccnc1 | 127% | 
8 | CN(Cc1cnc2nc(N)nc(N)c2n1)c1ccc(C(=O)N[C@@H](CCC(=O)O)C(=O)O)cc1 |  | 0.148 µM (active)
9 | CC(C)(Oc1ccc(C2CC2(Cl)Cl)cc1)C(=O)O (stereo not given) | 111% [at 92.2 µM] | 
10 | CC(CCc1ccc(O)cc1)NCCc1ccc(O)c(O)c1 (stereo not given) |  | 23.5 µM (active)
11 | CN(C)CCCN1c2ccccc2CCc2ccc(Cl)cc21 |  | 0.526 µM (active)
12 | O=C(C1CCCCC1)N1CC(=O)N2CCc3ccccc3C2C1 (stereo not given) | 115% | 
13 | CN(C)C(=O)C(CCN1CCC(O)(c2ccc(Cl)cc2)CC1)(c1ccccc1)c1ccccc1 |  | 18.7 µM (active)
14 | CC#C[C@]1(O)CC[C@H]2[C@@H]3CCC4=CC(=O)CCC4=C3[C@@H](c3ccc(N(C)C)cc3)C[C@@]21C |  | 0.662 µM (active)
15 | Cn1c(=O)c2[nH]cnc2n(C)c1=O |  | 20.9 µM (active)
16 | CCOC(=O)Nc1ccc(NCc2ccc(F)cc2)nc1N | 126% | 
17 | CN1CCN(CCCN2c3ccccc3Sc3ccc(Cl)cc32)CC1 |  | 18.7 µM (active)
18 | COc1ccc2c(c1)c(CC(=O)O)c(C)n2C(=O)c1ccc(Cl)cc1 |  | 18.7 µM (active)
19 | CC1COc2c(N3CCN(C)CC3)c(F)cc3c(=O)c(C(=O)O)cn1c23 (stereo not given) | 122% | 
20 | NC(=O)NO |  | 2.64 µM (active)

Row | SMILES | viability (% of DMSO control) | Potency
21 | O=C1c2c(O)ccc(O)c2C(=O)c2c(NCCNCCO)ccc(NCCNCCO)c21 |  | 1.05 µM (active)
22 | CCC1(C)CC(=O)NC1=O (stereo not given) | 120% | 
23 | COc1ccc2[nH]cc(CCNC(C)=O)c2c1 |  | 8.33 µM (active)
24 | O=c1[nH]cc(F)c(=O)[nH]1 |  | 3.32 µM (active)
25 | Cc1ccccc1N1C(=O)c2cc(S(N)(=O)=O)c(Cl)cc2NC1C (stereo not given) |  | 3.72 µM (active)
26 | NCCS(=O)(=O)O | 124% | 
27 | CC(C(=O)O)c1cccc(C(=O)c2ccccc2)c1 (stereo not given) | 116% | 
28 | CC(C)NCC(O)c1ccc(O)c(O)c1 (stereo not given) |  | 16.6 µM (active)
29 | CCCNCC(O)COc1ccccc1C(=O)CCc1ccccc1 (stereo not given) | 85.8% | 
30 | COc1cc2nc(N(C)CCCNC(=O)C3CCCO3)nc(N)c2cc1OC (stereo not given) | 115% | 
31 | NCCc1cnc[nH]1 | 151% | 
32 | COc1nc(C)nc(Cl)c1NC1=NCCN1 |  | 20.9 µM (active)
33 | CCC1(c2ccccc2)C(=O)NCNC1=O |  | 2.96 µM (active)
34 | CS(=O)(=O)CCNCc1ccc(-c2ccc3ncnc(Nc4ccc(OCc5cccc(F)c5)c(Cl)c4)c3c2)o1 |  | 5.9 µM (active)
35 | CCOC(=O)C(C)(C)Oc1ccc(Cl)cc1 | 144% | 
36 | CN(C)C(=N)N=C(N)N | 123% | 
37 | CNCCCC12CCC(c3ccccc31)c1ccccc12 |  | 16.6 µM (active)
38 | CCCCc1oc2ccccc2c1C(=O)c1cc(I)c(OCCN(CC)CC)c(I)c1 |  | 3.72 µM (active)
39 | CC[N+](CC)(CC)CCOc1cccc(OCC[N+](CC)(CC)CC)c1OCC[N+](CC)(CC)CC | 131% | 
40 | Cn1c(=O)c2c(ncn2C)n(C)c1=O | 139% | 
